{"source": "the supplement of paper PMC11732987", "about": "“Enantioselective OTUD7B fragment discovery through chemoproteomics screening and high-throughput optimisation” (Communications Chemistry, 2025)", "test_in_all_cases": "log2 ratio of Biotin-Ahx-Ub-VS probe labelling (fragment/DMSO); higher = less target engagement (more negative = stronger competition), active = hit call of the paper (q ≤ 0.05, log2 ratio ≤ -1)", "details_in_all_cases": "compound concentration: 200 uM; treatment time: 3 h", "key": {"USP19": {"target": "T1, USP19 (UniProt O94966)", "T1 sequence (whole entry)": "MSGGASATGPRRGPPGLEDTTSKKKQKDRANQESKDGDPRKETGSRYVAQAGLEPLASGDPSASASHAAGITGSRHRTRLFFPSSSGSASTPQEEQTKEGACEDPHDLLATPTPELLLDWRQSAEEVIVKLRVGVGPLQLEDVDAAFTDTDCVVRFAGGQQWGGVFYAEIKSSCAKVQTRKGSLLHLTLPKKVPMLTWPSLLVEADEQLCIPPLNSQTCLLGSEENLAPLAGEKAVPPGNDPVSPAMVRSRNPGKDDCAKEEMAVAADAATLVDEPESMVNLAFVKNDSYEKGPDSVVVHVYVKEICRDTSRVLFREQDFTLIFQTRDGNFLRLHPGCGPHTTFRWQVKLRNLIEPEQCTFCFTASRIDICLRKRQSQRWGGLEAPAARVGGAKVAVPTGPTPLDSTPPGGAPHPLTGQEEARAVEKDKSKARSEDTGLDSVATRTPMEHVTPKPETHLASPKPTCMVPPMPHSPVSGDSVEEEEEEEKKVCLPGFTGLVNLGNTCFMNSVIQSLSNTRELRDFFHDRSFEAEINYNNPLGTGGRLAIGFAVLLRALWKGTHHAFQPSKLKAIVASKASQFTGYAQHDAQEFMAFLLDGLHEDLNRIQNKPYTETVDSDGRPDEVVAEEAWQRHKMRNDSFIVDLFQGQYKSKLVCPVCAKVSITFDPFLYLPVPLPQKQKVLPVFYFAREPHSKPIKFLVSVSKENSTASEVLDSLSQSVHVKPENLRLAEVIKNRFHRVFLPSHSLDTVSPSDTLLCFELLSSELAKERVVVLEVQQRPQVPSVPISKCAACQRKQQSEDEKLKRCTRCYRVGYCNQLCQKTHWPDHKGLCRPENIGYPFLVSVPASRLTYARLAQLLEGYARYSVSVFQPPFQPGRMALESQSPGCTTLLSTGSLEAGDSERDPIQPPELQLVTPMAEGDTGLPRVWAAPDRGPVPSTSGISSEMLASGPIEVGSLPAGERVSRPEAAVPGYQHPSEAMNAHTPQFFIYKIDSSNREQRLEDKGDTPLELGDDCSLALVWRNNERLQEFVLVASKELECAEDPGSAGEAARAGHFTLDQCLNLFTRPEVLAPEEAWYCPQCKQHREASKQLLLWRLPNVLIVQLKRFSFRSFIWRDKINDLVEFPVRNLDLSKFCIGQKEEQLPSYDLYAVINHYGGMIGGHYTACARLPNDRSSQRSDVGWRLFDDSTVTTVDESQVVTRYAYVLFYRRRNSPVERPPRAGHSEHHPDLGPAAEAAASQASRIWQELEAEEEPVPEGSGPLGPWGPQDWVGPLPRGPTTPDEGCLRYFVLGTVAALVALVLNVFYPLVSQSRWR", "summary_of_the_method": "(§1)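 Triplicate samples of HEK293T lysate, 495 µg each, received fragment at 200 µM or vehicle for 3 h, followed by Biotin-Ahx-Ub-VS (0.5 µM final) for 1 h. After NeutrAvidin enrichment of labelled DUBs and LysC/trypsin digestion, peptides were run by diaPASEF LC-MS/MS. The values are average log2 fragment/vehicle ratios from global-median-normalised Spectronaut label-free quantities, tested by unpaired t-test on proteins having ≥2 unique peptides.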"}, "USP24": {"target": "USP24 (UniProt Q9UPU5)", "sequence (Q9UPU5 whole entry)": "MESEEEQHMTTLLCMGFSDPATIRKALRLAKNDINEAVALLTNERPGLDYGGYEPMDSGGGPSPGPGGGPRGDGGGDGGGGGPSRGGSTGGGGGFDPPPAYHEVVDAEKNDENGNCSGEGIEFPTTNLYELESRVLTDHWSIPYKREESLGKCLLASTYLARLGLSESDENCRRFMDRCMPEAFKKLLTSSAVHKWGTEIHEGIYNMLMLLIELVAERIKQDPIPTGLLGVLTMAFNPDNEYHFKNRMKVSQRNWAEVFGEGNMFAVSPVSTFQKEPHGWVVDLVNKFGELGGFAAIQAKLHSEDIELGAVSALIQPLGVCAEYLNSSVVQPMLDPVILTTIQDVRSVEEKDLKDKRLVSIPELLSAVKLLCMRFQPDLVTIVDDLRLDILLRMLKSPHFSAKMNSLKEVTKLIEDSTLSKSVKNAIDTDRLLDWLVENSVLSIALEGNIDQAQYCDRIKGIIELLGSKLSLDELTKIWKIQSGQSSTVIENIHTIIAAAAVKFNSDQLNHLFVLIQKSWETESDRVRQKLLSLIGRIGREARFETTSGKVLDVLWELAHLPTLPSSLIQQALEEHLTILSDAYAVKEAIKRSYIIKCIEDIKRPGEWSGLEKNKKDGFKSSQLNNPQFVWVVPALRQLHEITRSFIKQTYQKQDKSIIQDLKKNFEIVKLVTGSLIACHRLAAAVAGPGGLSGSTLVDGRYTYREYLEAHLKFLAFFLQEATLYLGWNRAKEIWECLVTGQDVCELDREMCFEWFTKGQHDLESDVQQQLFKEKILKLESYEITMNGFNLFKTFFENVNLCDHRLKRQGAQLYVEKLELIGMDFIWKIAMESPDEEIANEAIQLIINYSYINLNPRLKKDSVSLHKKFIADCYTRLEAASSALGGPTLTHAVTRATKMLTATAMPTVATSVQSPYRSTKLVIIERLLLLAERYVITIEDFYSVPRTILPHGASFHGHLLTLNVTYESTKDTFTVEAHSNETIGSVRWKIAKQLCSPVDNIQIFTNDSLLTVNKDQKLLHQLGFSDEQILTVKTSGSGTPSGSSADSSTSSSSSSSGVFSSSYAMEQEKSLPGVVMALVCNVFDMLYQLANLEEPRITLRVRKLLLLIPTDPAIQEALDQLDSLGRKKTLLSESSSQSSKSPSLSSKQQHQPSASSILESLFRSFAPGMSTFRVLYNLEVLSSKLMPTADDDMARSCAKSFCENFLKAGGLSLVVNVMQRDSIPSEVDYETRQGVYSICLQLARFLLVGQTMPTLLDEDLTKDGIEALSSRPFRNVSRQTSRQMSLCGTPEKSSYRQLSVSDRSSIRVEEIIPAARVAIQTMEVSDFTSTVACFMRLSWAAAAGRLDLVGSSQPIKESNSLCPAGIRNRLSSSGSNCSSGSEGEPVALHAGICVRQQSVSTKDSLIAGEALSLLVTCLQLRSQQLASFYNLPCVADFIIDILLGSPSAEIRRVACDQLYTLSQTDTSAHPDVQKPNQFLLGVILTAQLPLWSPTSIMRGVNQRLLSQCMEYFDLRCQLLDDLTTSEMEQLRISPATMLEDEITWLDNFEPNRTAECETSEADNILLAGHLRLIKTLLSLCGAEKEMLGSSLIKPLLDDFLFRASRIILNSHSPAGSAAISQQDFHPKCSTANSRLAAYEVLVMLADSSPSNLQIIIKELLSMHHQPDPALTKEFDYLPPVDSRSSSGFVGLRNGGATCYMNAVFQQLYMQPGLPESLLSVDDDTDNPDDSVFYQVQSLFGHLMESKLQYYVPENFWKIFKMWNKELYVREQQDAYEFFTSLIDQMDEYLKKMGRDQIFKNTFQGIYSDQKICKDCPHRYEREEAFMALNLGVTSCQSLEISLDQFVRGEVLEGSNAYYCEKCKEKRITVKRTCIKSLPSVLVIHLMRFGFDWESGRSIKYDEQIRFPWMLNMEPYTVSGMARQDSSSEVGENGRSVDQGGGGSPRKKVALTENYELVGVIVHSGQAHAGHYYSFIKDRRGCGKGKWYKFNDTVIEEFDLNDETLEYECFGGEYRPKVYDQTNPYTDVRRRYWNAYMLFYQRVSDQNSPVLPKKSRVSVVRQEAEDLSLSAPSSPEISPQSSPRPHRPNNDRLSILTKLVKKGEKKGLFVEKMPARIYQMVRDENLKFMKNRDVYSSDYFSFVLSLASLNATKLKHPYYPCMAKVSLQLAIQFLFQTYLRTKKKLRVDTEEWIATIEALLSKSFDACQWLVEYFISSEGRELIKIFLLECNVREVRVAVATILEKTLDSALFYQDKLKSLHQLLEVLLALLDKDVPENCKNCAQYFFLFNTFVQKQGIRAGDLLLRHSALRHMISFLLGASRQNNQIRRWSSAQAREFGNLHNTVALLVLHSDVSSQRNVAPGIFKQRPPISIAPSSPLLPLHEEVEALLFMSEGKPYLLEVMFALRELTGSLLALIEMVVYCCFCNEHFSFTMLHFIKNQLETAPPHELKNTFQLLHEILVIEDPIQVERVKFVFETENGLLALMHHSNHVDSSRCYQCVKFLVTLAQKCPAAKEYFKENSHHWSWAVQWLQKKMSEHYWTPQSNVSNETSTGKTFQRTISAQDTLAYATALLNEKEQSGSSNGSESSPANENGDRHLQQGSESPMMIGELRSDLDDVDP", "summary_of_the_method": "as §1"}, "USP25": {"target": "T2, USP25 (UniProt Q9UHP3)", "T2 sequence (whole entry)": "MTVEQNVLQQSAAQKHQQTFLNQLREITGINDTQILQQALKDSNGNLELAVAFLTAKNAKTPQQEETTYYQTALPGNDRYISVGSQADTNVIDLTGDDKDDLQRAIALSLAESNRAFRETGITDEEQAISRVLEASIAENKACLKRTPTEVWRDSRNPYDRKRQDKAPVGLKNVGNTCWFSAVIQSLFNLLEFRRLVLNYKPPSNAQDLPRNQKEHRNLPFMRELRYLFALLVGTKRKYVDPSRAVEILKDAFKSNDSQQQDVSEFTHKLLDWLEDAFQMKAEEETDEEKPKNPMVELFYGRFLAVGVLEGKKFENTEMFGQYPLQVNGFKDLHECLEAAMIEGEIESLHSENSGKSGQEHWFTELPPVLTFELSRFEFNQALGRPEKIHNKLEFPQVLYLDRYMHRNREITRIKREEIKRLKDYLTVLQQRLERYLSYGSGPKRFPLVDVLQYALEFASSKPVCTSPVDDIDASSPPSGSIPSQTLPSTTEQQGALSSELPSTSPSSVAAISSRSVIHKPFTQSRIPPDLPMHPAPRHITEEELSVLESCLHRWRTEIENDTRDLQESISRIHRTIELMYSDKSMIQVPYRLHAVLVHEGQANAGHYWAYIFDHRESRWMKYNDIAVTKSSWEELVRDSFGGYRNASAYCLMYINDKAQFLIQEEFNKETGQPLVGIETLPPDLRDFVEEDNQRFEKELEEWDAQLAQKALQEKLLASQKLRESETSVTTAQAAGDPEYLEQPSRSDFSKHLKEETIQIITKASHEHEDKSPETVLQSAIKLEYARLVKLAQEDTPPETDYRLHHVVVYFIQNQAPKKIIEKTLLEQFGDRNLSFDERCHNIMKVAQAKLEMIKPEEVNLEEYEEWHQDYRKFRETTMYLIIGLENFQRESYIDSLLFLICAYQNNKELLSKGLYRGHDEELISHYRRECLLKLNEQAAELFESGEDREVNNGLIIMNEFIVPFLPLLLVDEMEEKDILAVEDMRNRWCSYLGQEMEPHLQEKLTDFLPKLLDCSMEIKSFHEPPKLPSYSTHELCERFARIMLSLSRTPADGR", "summary_of_the_method": "as §1"}, "USP28": {"target": "T3, USP28 (UniProt Q96RU2)", "T3 sequence (whole entry)": "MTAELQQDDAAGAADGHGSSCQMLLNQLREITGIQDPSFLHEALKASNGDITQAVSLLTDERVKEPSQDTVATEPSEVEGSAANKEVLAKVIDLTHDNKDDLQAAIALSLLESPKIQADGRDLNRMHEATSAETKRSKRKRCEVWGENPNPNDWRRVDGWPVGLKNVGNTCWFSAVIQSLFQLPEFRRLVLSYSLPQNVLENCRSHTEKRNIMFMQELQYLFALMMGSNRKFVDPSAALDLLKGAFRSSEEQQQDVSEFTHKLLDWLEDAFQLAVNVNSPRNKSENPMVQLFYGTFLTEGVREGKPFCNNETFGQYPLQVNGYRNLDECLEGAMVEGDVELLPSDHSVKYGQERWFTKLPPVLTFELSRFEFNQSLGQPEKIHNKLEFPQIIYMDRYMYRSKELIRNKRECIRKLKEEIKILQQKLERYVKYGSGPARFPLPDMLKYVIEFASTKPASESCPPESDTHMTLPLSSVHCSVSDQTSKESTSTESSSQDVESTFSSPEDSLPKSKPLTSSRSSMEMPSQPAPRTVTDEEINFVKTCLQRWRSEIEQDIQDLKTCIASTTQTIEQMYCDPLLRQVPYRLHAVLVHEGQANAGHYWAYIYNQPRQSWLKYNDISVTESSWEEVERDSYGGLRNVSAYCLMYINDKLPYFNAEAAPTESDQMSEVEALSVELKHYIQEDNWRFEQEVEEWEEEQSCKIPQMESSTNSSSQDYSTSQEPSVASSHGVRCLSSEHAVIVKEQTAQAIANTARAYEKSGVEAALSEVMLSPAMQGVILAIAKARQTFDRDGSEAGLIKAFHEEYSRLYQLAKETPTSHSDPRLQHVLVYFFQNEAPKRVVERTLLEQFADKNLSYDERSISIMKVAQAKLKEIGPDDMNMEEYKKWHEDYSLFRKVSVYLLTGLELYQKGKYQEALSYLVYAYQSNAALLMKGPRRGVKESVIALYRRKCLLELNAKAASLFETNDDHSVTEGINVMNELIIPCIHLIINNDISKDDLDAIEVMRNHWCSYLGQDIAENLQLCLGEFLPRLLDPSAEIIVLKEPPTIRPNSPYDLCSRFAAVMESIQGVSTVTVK", "summary_of_the_method": "as §1"}}, "note": "A number with no mark means an inactive call.", "data": [{"smiles": "O=C(CCl)N1CCc2nc[nH]c2C1c1ccc(Cl)cc1", "note": "(centres undefined)", "values": [{"measurement": "log2 ratio of Biotin-Ahx-Ub-VS probe labelling", "setting": "USP19", "value": -0.509}, {"measurement": "log2 ratio of Biotin-Ahx-Ub-VS probe labelling", "setting": "USP24", "value": "-1.47 (active)"}, {"measurement": "log2 ratio of Biotin-Ahx-Ub-VS probe labelling", "setting": "USP25", "value": -0.591}, {"measurement": "log2 ratio of Biotin-Ahx-Ub-VS probe labelling", "setting": "USP28", "value": -0.738}]}]}
